In the supplement of paper PMC6555819:

test system: LXRb:RXRa (NR concentration 270 nM, RXRa partner concentration 90 nM); experiment: PBM binding z-score (relative to random genomic background probes); higher = stronger binding; sequences stand for … in GC…GCGATTGACAGCGTAGAATGAAGG
Procedure, shortened: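 Custom Agilent 4×180K protein-binding microarrays carried double-stranded probes, each with a 34-nt variable region. These regions held direct-repeat seeds, single-nucleotide variants, half-site ablations and random human genomic background sequences. Ligand-free nuclear receptor dimers were incubated on the arrays for 1 h, antibodies against each partner (one per run) detected binding, and scanned fluorescence was regression-normalized. Binding z-scores take the random background probes as reference.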

First: ATCTCTAGGTAAAGGTAGTTCAGTGAATGCAAAT
Second: ACTTTTAGTTGAGACGAGGGCAACCGATAGGTTG
The PBM binding z-score of the first is higher: 0.88 for the first, 0.176 for the second.

Compared with TGTTGTAGATCAGCAGGTTAAGAAAGCTGGCCAA, CACCCTAGGTCAGGGCCAGTATAGGAGGAACGTT is higher in PBM binding z-score: -0.397 for the first, 1.2 for the second.

First: AGAATGAGGTTATTAAGATCTGGGAATTGCGGTC
Second: CGTCCAAGGTCAGAGACGTCAGTGAATGCCGAGT
The PBM binding z-score of the first is lower: 1.26 for the first, 1.87 for the second.

First: ATCTCTCGGTAACAAGTTCAGTGAAAGAGAGGAC
Second: TCTATTAGTTGAAGGGCAACCAACGAGTCCGTTT
The PBM binding z-score of the first is lower: 0.549 for the first, 0.694 for the second.

First: TCTATTAGTTGCAGGGCAACCGACGAGTCCGTTT
Second: CAAACTGGGTCACGAAAGGTCAAAGTCGAATGAC
The PBM binding z-score of the first is lower: 0.702 for the first, 7.01 for the second.

Compared with TTCCCAAGGTGAAAGGTCGTTGATGCACGCCTTG, CGTACAAGGTCATAGGAGGTCAGTGAAGACAGAT is higher in PBM binding z-score: 2.97 for the first, 6.46 for the second.

Going from CCTAGCAGGCCACTCTGGGTCACTCAAGGCTTGA to AGTCAAAGTTCATCTAGGTAACGTACGATATGCT, the PBM binding z-score rises from 1.91 to 3.91.

First: CAAACTAGGTCATGAAAGGTCAAAGTCGAATGAC
Second: CGTCCAAGTTCAAGGTAACGTAACAGAAAGCAGC
The PBM binding z-score of the first is higher: 7.23 for the first, 1.53 for the second.

Compared with CAAACTAGGTCGCAGAGGTCAAAGTCCGTGCGTA, CCTATTAGTTGACCATAAGGGCAACGGAAGCTCG is lower in PBM binding z-score: 5.36 for the first, 0.234 for the second.

Going from CAAACTAGGTCACGAAAGGACAAAGTCGAATGAC to CCTCTGAGGACAGAAGGTCAGAGCTGTCCGCTTT, the PBM binding z-score falls from 4.08 to 1.25.

Compared with TCTACTAGTTGAAGGGCAACCGACGAGTCCGTTT, GCTAGCAGGCCATGTGGGTCACTCAATGACGGGC is lower in PBM binding z-score: 0.212 for the first, -0.292 for the second.
